Active and inactive are the calls of the source. Unless noted, how the calls were made is not given here.
Key:
[1] = compound effects on lung adenocarcinoma cell viability – A549, calcein-AM fluorescence, 48 h, basal, profiling panel (AID 1162); conditions: higher = more signal; further: test concentration not given here
[2] = compound effects on differentiated 3T3-L1 adipocyte viability – cell-based, 3T3-L1 adipocytes, calcein-AM fluorescence, 48 h, basal, profiling panel (AID 1163); conditions: 3T3-L1 adipocytes viability, higher = more signal; further: test concentration not given here
[3] = compound effects on hepatocellular carcinoma cell viability – HepG2, calcein-AM fluorescence, 48 h, basal, profiling panel (AID 1164); conditions: higher = more signal; further: test concentration not given here
[4] = compound effects on multiple myeloma cell viability – MM1S, calcein-AM fluorescence, 48 h, basal, profiling panel (AID 1165); conditions: higher = more signal; further: test concentration not given here
[5] = calcein-AM signal in unstimulated myeloma cells – cell-based, calcein-AM fluorescence, 48 h, PK04 Diversity Set, profiling panel (AID 1166); conditions: RPMI8226 myeloma viability, higher = more signal;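 further: cells grown under basal conditions without added stimulus; test concentration not given here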
[6] = JC-1 mitochondrial signal, unstimulated HepG2 cells – cell-based, JC-1 fluorescence, 24 h, 100 nL compound, profiling panel (AID 1167); conditions: HepG2 mitochondrial potential, higher = more signal; further: test concentration not given here
[7] = JC-1 mitochondrial signal, unstimulated adipocytes – cell-based, JC-1 fluorescence, 3T3-L1 adipocytes, 24 h, 100 nL compound, profiling panel (AID 1168); conditions: JC-1 mitochondrial fluorescence, higher = more signal, called active from +8 up or from −8 down; further: test concentration not given here
[8] = JC-1 mitochondrial signal, unstimulated myeloma cells – cell-based, JC-1 fluorescence, RPMI8226, 24 h, 100 nL compound, profiling panel (AID 1169); conditions: JC-1 mitochondrial potential fluorescence, higher = more signal; further: test concentration not given here
[9] = JC-1 mitochondrial signal, unstimulated MM1S myeloma – cell-based, JC-1 fluorescence, 24 h, 100 nL compound, profiling panel (AID 1170); conditions: MM1S mitochondrial potential, higher = more signal; further: test concentration not given here
[10] = resazurin metabolic signal in A549 cells – cell-based, resazurin fluorescence, 24 h, PK04 Diversity Set, profiling panel (AID 1171); conditions: A549 viability, higher = more signal, called active from +8 up or from −8 down; further: test concentration not given here
[11] = resazurin metabolic signal in HepG2 cells – cell-based, resazurin fluorescence, 24 h, PK04 Diversity Set, profiling panel (AID 1172); conditions: HepG2 viability, higher = more signal; further: test concentration not given here
[12] = budding yeast growth changes without added modifier – OD600, strain BY4716, 24 h, basal condition, primary screen (AID 1173); conditions: S. cerevisiae BY4716 growth, OD600, 24 h; higher = more signal, called active from +8 up or from −8 down
[13] = viability profiling in MM1S myeloma cells – cell-based, resazurin fluorescence, basal, 24 h, PK04 Diversity Set, profiling panel (AID 1174); conditions: higher = more signal, called active from +8 up or from −8 down; further: test concentration not given here
[14] = biological target: Dihydroorotate dehydrogenase (quinone), mitochondrial (Plasmodium falciparum (isolate 3D7)) (UniProt Q08210); assay: inhibition of P. falciparum DHODH – biochemical, C-terminal His tag, absorbance 600 nm, primary screen (AID 1175); conditions: PfDHODH enzyme, DCIP absorbance 600 nm; higher = more signal, called active from +8 up or from −8 down;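 further: recombinant parasite enzyme with a five histidine tag at its C terminus; test concentration not given here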
[15] = inhibition of PAO1 biofilm formation – strain PAO1, LB-PBS medium, absorbance 600 nm, primary screen (AID 1176); further: test concentration not given here; conditions: P. aeruginosa PAO1 growth/biofilm, A600, 12 h; higher = more signal
[16] = growth modulation of vineyard yeast isolate – strain RM11-1a, OD600, basal, 24 h, primary screen (AID 1177);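 further: cultures grown under basal conditions with no added stressor; test concentration not given here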; conditions: S. cerevisiae RM11-1a growth, OD600, 24 h; higher = more signal, called active from +8 up or from −8 down
[17] = growth of efflux-deficient E. coli DRC39 – strain DRC39, OD650, 24 h, E. coli filamentation inducers, primary screen (AID 1178);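 further: growth measured as culture turbidity by optical density at 650 nm; test concentration not given here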; conditions: E. coli DRC39 acrAB, higher = more signal, called active from +8 up or from −8 down
[18] = growth of efflux-deficient E. coli DRC39 – strain DRC39, OD650, 48 h, E. coli filamentation inducers, primary screen (AID 1179);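 further: screen aims at cell division blockers that make cells filament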; conditions: E. coli DRC39 delta-acrAB growth, higher = more signal, called active from +8 up or from −8 down
[19] = viability profiling in RPMI8226 myeloma cells – cell-based, resazurin fluorescence, basal, 24 h, PK04 Diversity Set, profiling panel (AID 1180); conditions: higher = more signal;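 further: RPMI8826 multiple myeloma cell line at 5000 cells per well; test concentration not given here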
[20] = biological target: E3 ubiquitin-protein ligase XIAP (Homo sapiens) (UniProt P98170); assay: small molecules binding XIAP protein – biophysical, small-molecule microarray, fluorescence 635 nm, primary screen (AID 1181); conditions: higher = more signal;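 further: score merges 667 nm emission and signal to noise over triplicate slides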
Chain of E3 ubiquitin-protein ligase XIAP (Homo sapiens) (P98170 whole entry, looked up): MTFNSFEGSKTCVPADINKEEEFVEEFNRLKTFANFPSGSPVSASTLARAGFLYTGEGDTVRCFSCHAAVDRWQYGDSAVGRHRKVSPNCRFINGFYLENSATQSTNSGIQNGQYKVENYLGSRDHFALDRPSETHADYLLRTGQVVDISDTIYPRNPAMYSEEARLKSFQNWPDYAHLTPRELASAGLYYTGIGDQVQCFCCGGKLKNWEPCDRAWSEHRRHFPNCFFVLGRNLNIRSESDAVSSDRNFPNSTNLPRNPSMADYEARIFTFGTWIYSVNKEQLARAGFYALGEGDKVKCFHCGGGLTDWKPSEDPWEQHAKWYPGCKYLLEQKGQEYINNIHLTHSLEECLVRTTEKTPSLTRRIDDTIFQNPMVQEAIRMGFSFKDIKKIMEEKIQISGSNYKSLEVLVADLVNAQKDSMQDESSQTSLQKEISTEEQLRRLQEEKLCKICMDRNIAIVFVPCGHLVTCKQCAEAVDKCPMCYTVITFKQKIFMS

Chain of Dihydroorotate dehydrogenase (quinone), mitochondrial (Plasmodium falciparum (isolate 3D7)) (Q08210 whole entry, looked up): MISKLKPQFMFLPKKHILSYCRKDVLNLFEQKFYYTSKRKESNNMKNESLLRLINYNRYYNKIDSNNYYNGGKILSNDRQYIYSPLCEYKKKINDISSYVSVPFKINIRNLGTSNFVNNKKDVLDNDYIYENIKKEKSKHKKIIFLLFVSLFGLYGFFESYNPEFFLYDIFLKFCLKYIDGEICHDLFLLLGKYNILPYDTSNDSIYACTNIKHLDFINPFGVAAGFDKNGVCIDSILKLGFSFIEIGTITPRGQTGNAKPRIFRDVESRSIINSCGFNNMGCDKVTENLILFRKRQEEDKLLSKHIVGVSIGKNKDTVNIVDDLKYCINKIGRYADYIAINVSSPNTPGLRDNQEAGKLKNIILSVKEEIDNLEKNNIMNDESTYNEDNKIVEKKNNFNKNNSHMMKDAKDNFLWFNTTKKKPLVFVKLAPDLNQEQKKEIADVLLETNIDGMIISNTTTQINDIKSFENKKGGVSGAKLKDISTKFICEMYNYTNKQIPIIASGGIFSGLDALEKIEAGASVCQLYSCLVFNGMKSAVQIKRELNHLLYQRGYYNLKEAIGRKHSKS

| Structure (SMILES) | z-score [1] | z-score [2] | z-score [3] | z-score [4] | z-score [5] | z-score [6] | z-score [7] | z-score [8] | z-score [9] | z-score [10] | z-score [11] | z-score [12] | z-score [13] | composite z-score [14] | z-score [15] | z-score [16] | z-score [17] | z-score [18] | z-score [19] | composite z-score [20] |
| --- | --- | --- | --- | --- | --- | --- | --- | --- | --- | --- | --- | --- | --- | --- | --- | --- | --- | --- | --- | --- |
| C=CCOC(=O)[C@@H]1[C@H]2C(=O)O[C@H](c3ccccc3)[C@H](c3ccccc3)N2[C@H](c2ccc(OCCOC(=O)[C@H]3C[C@H]4C(=O)NCC(=O)N4[C@H]3c3cccc(OCCO)c3)cc2)[C@@]12C(=O)Nc1ccc(I)cc12 | -0.175 | -0.407 | 0.946 | 0.464 | -0.785 | -1.05 | 1.44 (inactive) | -0.632 | -1.27 | 0.169 (inactive) | -0.155 | 1.87 (inactive) | -0.0681 (inactive) | 0.131 (inactive) | 3.08 (inactive) | 1.08 (inactive) | 0.0109 (inactive) | 0.312 (inactive) | -1.09 | -0.117 |
| NC(=O)NCC#Cc1ccc2c(c1)[C@]1(C(=O)N2)[C@H](c2ccc(OCCO)cc2)N2[C@H](c3ccccc3)[C@H](c3ccccc3)OC(=O)[C@H]2[C@@H]1C(=O)O | -0.295 | 1.09 | -0.21 | -1.9 | 0.111 | -1.9 | -0.469 (inactive) | -0.278 | -1.08 | 0.253 (inactive) | -0.983 | -0.434 (inactive) | 0.117 (inactive) | -0.996 (inactive) | 1.01 (inactive) | -0.264 (inactive) | 0.427 (inactive) | -0.533 (inactive) | 0.15 | -0.0013 |
| CC(C)OC(=O)CC(=O)CC(O)c1cccc([N+](=O)[O-])c1 (stereo not given) | 1.07 | 0.804 | 0.729 | 1.21 | 0.0484 | -0.524 | -0.718 (inactive) | 0.193 | -1.38 | 0.0126 (inactive) | -0.476 | -3.08 (inactive) | 0.326 (inactive) | -2.1 (inactive) | 1.1 (inactive) | -2.42 (inactive) | 0.704 (inactive) | 2 (inactive) | 0.083 | 0.15 |
| C=CCC(OC(C)=O)[C@@H]1[C@@H](N(Cc2cc3ccccc3o2)C(=O)Cc2ccc(OC)cc2)c2cc(OCCCO)ccc2N1C(=O)c1ccc2ccccc2n1 (stereo not given in full) | 0.542 | 1.46 | 1.26 | 0.307 | -1.63 | 2.31 | -0.106 (inactive) | -0.617 | 0.576 | -0.719 (inactive) | -1.11 | -0.791 (inactive) | 0.472 (inactive) | 0.278 (inactive) | 0.268 (inactive) | -0.266 (inactive) | 0.945 (inactive) | 0.346 (inactive) | -0.0391 | -0.058 |
| C=CCN1Cc2ccccc2[C@H]2OC(c3ccc(OCCCO)cc3)=N[C@@]2(CCS(=O)(=O)c2ccccc2)C1=O | 0.0622 | 0.413 | -0.37 | -1.56 | -0.209 | -0.971 | -0.509 (inactive) | -0.798 | -0.0644 | 0.0687 (inactive) | -0.439 | 1.11 (inactive) | -0.321 (inactive) | 0.2 (inactive) | 1.2 (inactive) | 0.86 (inactive) | -0.135 (inactive) | -0.342 (inactive) | -0.0829 | -0.0599 |
| COc1ccccc1CN1C(=O)c2ccccc2[C@](Cc2ccccc2I)(C(=O)NCC(C)C)[C@@H]1c1ccc(CO)cc1 | 1.26 | 0.297 | 2.05 | -0.746 | -0.458 | 1.41 | -0.808 (inactive) | -0.38 | -0.257 | 0.41 (inactive) | 0.52 | -0.441 (inactive) | 0.916 (inactive) | 0.133 (inactive) | 0.251 (inactive) | -0.337 (inactive) | 1.05 (inactive) | 1.29 (inactive) | 1.11 | -0.02 |
| COC(=O)[C@@]1(Cc2ccc(OC)cc2)[C@H]2c3cc(C(=O)N4CCCC4)n(CCn4cc([N+](=O)[O-])nc4C)c3C[C@H]2CN1C(=O)c1ccccc1 | -1.13 | 0.936 | 0.0032 | -0.0622 | -2.16 | 2.13 | -1.03 (inactive) | 0.564 | -0.693 | -0.612 (inactive) | -0.916 | 0.477 (inactive) | -1.72 (inactive) | -0.329 (inactive) | 2.04 (inactive) | -0.123 (inactive) | -0.784 (inactive) | -0.552 (inactive) | -1.65 | 0.111 |
| O=C1C=C(c2ccccc2)C(=O)C2=C1CC([C@H]1Oc3ccccc3S(=O)(=O)N3CCC[C@@H]13)=CC2 | -0.653 | -0.17 | -1.05 | -3.2 | -3.99 | -3.49 | -2.49 (inactive) | -1.16 | -2.67 | -0.0039 (inactive) | 0.203 | -3.37 (inactive) | -7.16 (inactive) | -1.54 (inactive) | -0.0461 (inactive) | -0.926 (inactive) | 0.0769 (inactive) | -0.807 (inactive) | -4.88 | -0.127 |
| COc1ccc(C(O)C2C=CC3C(=O)N(C)C(=O)C3N2N(c2ccccc2)c2ccccc2)cc1 (stereo not given) | -0.738 | -0.863 | 0.132 | 0.513 | -0.556 | -0.93 | -1.3 (inactive) | -0.544 | -0.426 | -0.691 (inactive) | -0.326 | 0.405 (inactive) | -1.61 (inactive) | -0.472 (inactive) | 0.971 (inactive) | 0.279 (inactive) | -0.41 (inactive) | 0.0882 (inactive) | -1.29 | -0.0772 |
